Most compounds without a hit are left out; they make up all but 12% or so of the library.
JMJD2A Tudor: JMJD2A Tudor domain (human) inhibition. O75164. AlphaScreen JMJD2A-Tudor / H3K4me3 peptide binding. Potency, µM (doses to about 114 µM), usual class: inhibitors. 4.4% of 390,000 active; also: nearly all actives have a fitted effect of over 50% in size
HP1b binding inh: inhibitors of HP1-beta chromodomain binding to methylated histone tails | AlphaScreen HP1-beta / biotin-H3K9me3 peptide binding | Potency, µM (doses to about 114 µM), most hits filed as inhibitors | 0.56% of 390,000 active; also: nearly all actives have a fitted effect of over 70% in size
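Compound inhibition of the preformed complex between 50 nM HP1-beta and 50 nM biotinylated H3K9me3 peptide was read by AlphaScreen. Buffer was PBS pH 7.4 with 0.01% Tween-20. Incubations ran 30 min at room temperature, with 10 ug/mL donor/acceptor beads.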
Sfp inh: Sfp phosphopantetheinyl transferase inhibition; Potency, µM, hits mostly inhibitors; 3.5% of 310,000 active; AID 1490; Biochemical Sfp PPTase activity, qHTS;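 also: the enzyme is Sfp with the accession as filed and its product quenches rhodamine fluorescence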
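Compounds were incubated with enzyme (final 15 nM) for 15 min at room temperature before substrate addition started the reaction. Fluorescence at 525 nm excitation, 598 nm emission was recorded immediately and after 30 minutes.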
G9a block: inhibitors of human histone lysine methyltransferase G9a; G9a H3K9 monomethylation, AlphaScreen, 2 h; Potency, µM (top dose mostly 102 µM), hits mostly inhibitors; 8.8% of 350,000 active; AID 504332; also: nearly all actives have a fitted effect of over 75% in size
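Readings reflect AlphaScreen signal from monomethyl-H3K9 antibody detection. HMT at 20 nM; substrate b-H3K9 500 nM; cofactor SAM 20 uM; 2 h RT reaction; compounds tested as titrations in qHTS with 15 min preincubation.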
L3MBTL1 inh: L3MBTL1 (human) inhibition; Q9Y468; AlphaScreen L3MBTL1–H3K9me1 peptide binding; Potency, µM (top dose mostly 57.1 µM), actives largely listed as inhibitors; 0.66% of 230,000 active; AID 485360; also: nearly all actives have a fitted effect of over 60% in size
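First, the protein-peptide complex forms for 30 min at room temperature (L3MBTL1 50 nM, biotinylated H3K9me1 peptide 75 nM). Next, compounds are pin-transferred and incubated 30 min. Finally, AlphaScreen beads are added and read after 30 min.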
BAZ2B inh: inhibitors of human BAZ2B bromodomain; Potency, µM (highest dose often 114 µM), usual class: inhibitors; AID 504333; AlphaScreen BAZ2B-H3K14Ac peptide displacement; 4.4% of 360,000 active; also: nearly all actives have a fitted effect of over 60% in size
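Multi-concentration screen (max 110 uM) measuring displacement of acetylated histone H3 peptide from BAZ2B by AlphaScreen, using 50 nM protein, 50 nM peptide and 10 ug/mL streptavidin donor plus Ni-chelate acceptor beads.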
Hits are given with their value; i = inactive; ? = inconclusive; nt = no result given; [ ] = remark or other dose. Calls follow the shape of the dose curve; as a rule, active = well fitted curve in the direction sought with a large enough effect; inconclusive = small, poorly fitted or top-dose-only effect, or another doubt; inactive = no such curve, though single readings can be large; an effect the other way counts as inactive or inconclusive.

SMILES	JMJD2A Tudor	HP1b binding inh	Sfp inh	G9a block	L3MBTL1 inh	BAZ2B inh
CCOC(=O)c1c2c([nH]c(=S)c1C#N)CCCC2	8.9µM	i	40µM	nt	i	?
CCc1nnc(NC(=O)c2nc(SCc3ccc(F)cc3)ncc2Cl)s1	i	i	nt	?	nt	i
COc1ccccc1-c1nc(NCc2cnc(C)cn2)c2ccccc2n1	nt	nt	50.1µM	nt	nt	nt
CCCC[n+]1c(-c2ccc(Cl)cc2Cl)csc1Nc1ccccc1	71µM	?	i	11µM	i	13µM
Cc1ccc(OCC(=O)Nc2c(C(=O)c3ccccc3)oc3ccccc23)cc1C	i	i	nt	i	nt	i
Brc1ccccc1OCCN1CCOCC1	3.2µM	?	?	25µM	i	?
CN1c2ccc([N+](=O)[O-])cc2N(C)C1(C)c1ccccc1 (stereo not drawn)	10µM	10µM	?	nt	14.1µM	8.91µM
O=C(CSc1nc2ccccc2[nH]1)N1c2ccccc2Sc2ccccc21	?	i	i	45µM	i	?
CCOc1ccc(N2C(=O)CC(SCc3nc4ccccc4[nH]3)C2=O)cc1 (stereo not drawn)	i	i	i	nt	i	i
Brc1cccc(-c2nnc3sc(CNCc4ccco4)cn23)c1	i	i	i	44.7µM	i	i
NC(Cc1c[nH]c2ccc(OCc3ccccc3)cc12)C(=O)O (stereo not drawn)	?	i	i	45µM	nt	?
CC(C)(C)NC(=O)[C@H]1CN(Cc2cccnc2)CCN1C[C@@H](O)C[C@@H](Cc1ccccc1)C(=O)N[C@H]1c2ccccc2C[C@H]1O	nt	nt	i	i	nt	nt
CCn1c(NCc2ccccn2)nc2ccccc21	i	i	?	8.91µM	i	56.2µM
Clc1ccc(CONc2ncnc3nonc23)c(Cl)c1	i	i	i	i	nt	i
COc1ccc(C[C@@](C)(N)C(=O)O)cc1OC	nt	nt	i	i[21.5 µM]	nt	nt
Cc1ccccc1C(=O)Nc1nnc(S(=O)(=O)N2CCCc3ccccc32)s1	i	i	nt	i	nt	i
COc1cccc(CN2CCN(C(=O)c3ccco3)CC2)c1	28µM	?	?	20µM	i	28µM
COc1ccccc1C(=O)NCC(=O)OCC(=O)N(CC(C)C)c1c(N)n(Cc2ccccc2)c(=O)[nH]c1=O	i	i	nt	56µM	i	i
COc1cc(C2C=C(c3cccs3)Nc3ncnn32)cc(OC)c1OC (stereo not drawn)	?	i	i	32µM	i	i
COc1cccc(-n2c(SCC(=O)c3ccc(Cl)cc3)nc3c([nH]c4ccccc43)c2=O)c1	i	i	nt	i	nt	i
Cc1c(NC(=O)COc2cccc(Br)c2)c(=O)n(-c2ccccc2)n1C	i	i	i	i	nt	i
COC(=O)[C@@]1(Cc2ccc(OC)cc2)[C@H]2c3cc(C(=O)N4CCCC4)n(CCc4c[nH]c5cc(F)ccc45)c3C[C@H]2CN1C(=O)c1ccccc1	nt	nt	i	nt	nt	nt
O=C(c1ccc(Cl)cc1Cl)n1nnc2ccccc21	nt	nt	i	nt	nt	nt
COc1ccc(-c2cc(-c3ccc4c(c3)NC(=O)CO4)nc3c2COc2ccc(F)cc2-3)cc1	i	i	nt	i	nt	i
COc1ccc(N2CCN(Cc3cc(OC)c(O)c([N+](=O)[O-])c3)CC2)cc1	1µM	16µM	?	7.1µM	i	50µM
SMILES	JMJD2A Tudor	HP1b binding inh	Sfp inh	G9a block	L3MBTL1 inh	BAZ2B inh
CC(C)N1C(=O)S/C(=C/c2ccc(Sc3nc4ccccc4[nH]3)o2)C1=O	i	i	i	71µM	i	i
CC1CCc2nc3ccc(S(=O)(=O)N4CCC(C(=O)NC5CCCC5)CC4)cc3c(C(=O)O)c2C1 (stereo not drawn)	i	i	i	45µM	nt	i
Cc1ccc(-c2cc(Cc3cccs3)c(=O)[nH]n2)cc1	i	i	i	i	nt	i
O=S(=O)(CCc1ccccc1)c1ccccc1	nt	nt	i	nt	nt	nt
COc1ccc(S(=O)(=O)NNC(=O)Nc2ccc(C)cc2C)c(OC)c1	i	i	i	i	nt	i
Cn1c(SCC(=O)N2CCCC2)nc2cccnc21	i	i	i	?	i	i
c1cnc2c(-c3nccc4c3[nH]c3ccccc34)cccc2c1	nt	nt	i	nt	nt	nt
Cc1cccc(Cn2c(=O)n(-c3cc(C)cc(C)c3)c(=O)c3oc4ccccc4c32)c1	i	i	nt	i	nt	i
Cc1ccc(/C(O)=C/C(=O)C(=O)NNC(=O)C(O)(c2ccccc2)c2ccccc2)cc1	?	i	i	i	i	50µM
CCOc1ccc(CCNC(=O)CS(=O)Cc2nc(-c3ccc(OC)cc3)oc2C)cc1OCC (stereo not drawn)	i	i	i	50µM	nt	i
CNC(=O)c1nn(C)c(=O)[nH]c1=O	i	i	nt	nt	nt	nt
O=C(Nc1ccc(N2CCOCC2)cc1)Nc1cnsn1	i	i	28µM	?	?	i
C=CCNCCCCOc1cccc(Br)c1	0.71µM	?	45µM	nt	i	32µM
c1ccc(-c2csc(=Nc3cccnc3)n2CC2CCCO2)cc1 (stereo not drawn)	?	i	i	?	i	?
COC(=O)c1cc2c(ccn2-c2ccc(F)cc2)n1Cc1ccc(OC(C)=O)cc1	?	i	i	50µM	?	?
CCn1c2ccccc2c2cc(NC(=O)c3cc(OC)cc(OC)c3)ccc21	i	i	i	i	i	i
Cc1ccc(S(=O)(=O)N[C@H](C(=O)Oc2ccc3c(C(F)(F)F)cc(=O)oc3c2)c2ccccc2)cc1	28µM	i	i	3.5µM	i	i
Nc1c(-c2n[nH]c(=S)n2-c2ccc(Cl)cc2Cl)cnn1-c1ccccc1	i	i	i	4.5µM	nt	i
Cc1cc(Cl)cc(C)c1OCCOCCNCc1ccccc1	22.4µM	i	i	nt	i	?
COc1ccccc1C(=O)CN1C(=O)NC2(CCCc3ccccc32)C1=O (stereo not drawn)	i	i	nt	nt	i	nt
Cc1[nH]n(-c2ccccc2)c(=O)c1C(=O)c1ccccc1	i	i	i	?	i	i
CCOc1ccccc1/C=N/N1CCN(Cc2ccccc2)CC1	56µM	?	i	nt	i	50µM
O=C(CCSc1ccccn1)c1ccccc1	i	i	79µM	?	i	i
c1ccc(C2=Nn3c(nnc3-c3ccccn3)SC2)cc1	i	i	i	?	?	28.2µM
CCCc1cc(=O)oc2cc(C)cc(OC(C)C(=O)NCCCN3CCOCC3)c12 (stereo not drawn)	i	i	i	i	nt	i
COCCCNC(=O)c1cc2n(n1)CCCN(Cc1ccc(C)cc1)C2=O	i	i	nt	i[12.7 µM]	nt	i
NNc1ccccc1C(F)(F)F	31.6µM	?	i	2.82µM	?	50.1µM
O=C(CSc1nc(=O)[nH]c2c1CCCC2)NCc1ccccc1Cl	i	i	nt	i	nt	i
Clc1ccccc1-c1nc(/C=N/N2CCOCC2)c2ccccn12	?	?	89µM	28µM	i	nt
